KCNH2 3.1 block – blocks the human KCNH2 3.1 channel isoform; AID 720553; activity change, % (tested at about 1.8 µM); U2OS KCNH2 3.1, thallium flux FluxOr; stronger effect = lower value; 0.95% of 340,000 active;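 active = maximum activity change below -70%; inconclusive = maximum activity change from -70% to -50%; inactive = maximum activity change above -50%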;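 also: thallium influx rate constant from kinetic fluorescence after stimulation buffer; % is scaled to controls: 0 for no effect and ±100 for the full control effect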
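Channel expression came from 3.1 mutant virus (1.77 x 10^8 /mL) applied to suspended U2OS cells for 4 h. Flux was tracked with FluxOr dye plus Red40 quencher, and kinetic rate constants normalized to controls.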
ClpP mod – qHTS Assay for Activators of ClpP. purified B. subtilis ClpP, FRET peptide cleavage, 20 min. 1.9% of 340,000 active. AID 651965, 2013. Potency, µM (highest dose often 57.5 µM), for the others: top-dose activity change, negative = active. ATP-dependent Clp protease proteolytic subunit (Bacillus subtilis (strain 168)), P80244; active = well fitted falling curve with a large enough effect; inconclusive = small, poorly fitted or top-dose-only effect; inactive = no such curve, though single readings can be large or run the other way; also: potency is read from the fitted curve at half-maximal effect; the source files actives as falling curves though it sought activators and does not explain the sign; nearly all actives have a fitted effect of over 65% in size
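Purified B. subtilis ClpP, 10 microg/mL final in Tris/HCl pH8 with KCl, BSA, glycerol and Tween-20, cleaved an Abz/nitrotyrosine-quenched decapeptide. Fluorescence (ex 320, em 430) was read at 0 and 20 min at room temperature. Delta was normalized to 5.8 microM ADEP and DMSO/no-enzyme controls.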
LDHA block – inhibitors of human lactate dehydrogenase A; P00338; purified LDHA, NADH/diaphorase-resazurin fluorescence; stronger effect = lower value; activity change, % (values are at about 110 or 230 µM); 0.15% of 480,000 active; in the data active = activity change below about -30%; inconclusive = mostly about -25% to -30%;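 also: plate controls were DMSO wells for no effect and wells without enzyme for full effect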
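Human LDH5 (2 nM) was incubated with 0.06 mM NADH and 0.2 mM pyruvate for 5 min at room temperature in Tris pH 7.4. Remaining NADH was coupled through diaphorase/resazurin, and resorufin fluorescence was read at 0 and 20 min.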
Chronic BCR inh – inhibitors of chronic active B-cell receptor signaling. ABC-DLBCL IkBa-CBG/CBR reporter, luminescence ratio, 4 h. Potency, µM (doses to about 46.1 µM), inactives show at the highest dose activity change, negative = inhibition, actives largely listed as inhibitors. 0.05% of 340,000 active. AID 493014; active = well fitted inhibition curve with a large enough effect in the signal ratio, with a control signal flat, not every such curve was filed as active; inconclusive = small, poorly fitted or top-dose-only effect, or effect the other way, or a change in a side signal; the % refers to the signal ratio;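 also: potency is read from the fitted curve at half-maximal effect; plate controls were basal doxycycline-induced cells for no effect and cells given 10 µM MG132 for full effect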
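Doxycycline induced both beetle luciferases in TMD8 lymphoma cells; IKK-driven degradation limits the IkappaBalpha-fused green signal, while red luminescence normalises for cell number and nonspecific effects. Compounds tested up to 46 uM, 4 hrs.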
12-LOX inh – inhibitors of human 12S-lipoxygenase ALOX12; purified 12hLO, xylenol orange hydroperoxide absorbance; Potency, µM (top dose mostly 108 µM), for the others: at the top dose activity change, negative = inhibition, actives largely listed as inhibitors; 1.1% of 580,000 active; AID 1671190; active = well fitted inhibition curve with a large enough effect; inconclusive = small, poorly fitted or top-dose-only effect, or another doubt; inactive = no such curve, though single readings can be large or run the other way; also: potency is read from the fitted curve at half-maximal effect; % is scaled to controls: 0 for no effect and ±100 for the full control effect
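Purified human 12hLO (150 nM final) in 25 mM Hepes, 0.01% Triton X-100, pH 7.0 was preincubated 15 min at room temperature with compound. Then 40 uM arachidonic acid was added, 30 min. Hydroperoxide was read by Fe-XO absorbance ratio 573/405 nm.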
hERG WT inh – KCNH2 (human, wildtype) channel inhibition | Q12809 | AID 720551 | activity change, % at 1.84 µM | U2OS, BacMam KCNH2, thallium flux FluxOr; stronger effect = lower value | 0.37% of 340,000 active;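 active = maximum activity change below -70%; inconclusive = maximum activity change between -70% and -50%; inactive = maximum activity change above -50%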; also: % is scaled to controls: 0 for no effect and ±100 for the full control effect
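U2OS cells were transduced with wild-type KCNH2 virus (2.03 x 10^8 / mL) for 4 h at room temperature, then cultured overnight at 37 C. Thallium flux was read with FluxOr dye. Rate constants were normalized to DMSO controls.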
Numbers without * were called inactive; ? = inconclusive; nt = no result given; [ ] = another dose, or the depositor's remark. The list is not random: actives were taken first. Their share in the collection is about 3%.

SMILES	KCNH2 3.1 block	ClpP mod	LDHA block	Chronic BCR inh	12-LOX inh	hERG WT inh
N#Cc1nc(-c2ccc(OCc3ccccc3)cc2)oc1NCc1ccco1	-14.3	10µM*	-5.8	?	-1.5%	19.8
CSC1=NSC2=NC(=O)/C(=C/c3coc4ccccc4c3=O)C(=N)N12	-1.1	-23.5%	-8.0	?	?	25.3
CCC(C)c1ccc(NC(=O)CCc2ncc(-c3ccc(F)cc3)o2)cc1 (stereo not given)	nt	nt	2.7	nt	?	nt
CC(=O)Nc1ccc(-c2csc(Nc3ccc(C)cc3)n2)cc1	nt	nt	1.2	nt	?	nt
Cc1cn2c(=O)c(S(=O)(=O)NC(C)c3ccccc3)c(C)nc2s1 (stereo not given)	nt	31.6µM*	0.7	nt	0.0%	nt
O=[N+]([O-])c1ccc(Cc2ccc([N+](=O)[O-])cc2)cc1	-10.3	nt	-1.7	nt	-0.5%	0.4
NC(=O)c1ccc(S(=O)(=O)NCCc2ccc(-n3cccn3)cc2)cc1	nt	nt	-3.8	nt	23.8%	nt
CCCCNC1c2ccccc2C(=O)N1Cc1ccccc1 (stereo not given)	-17.1	nt	-5.3	-6.8%	39.8µM*	-11.1
CN(C)/C=C/C(=O)c1ccccc1	5.6	0.4%	-1.6	?	1.1%	4.0
Cc1[nH]c2ccccc2c1Cc1n[nH]c(=S)o1	-0.1	-6.8%	1.6	6.7%	?	-2.8
Cc1c(CC(=O)NCCc2ccccc2)c(=O)oc2c(C)c3occ(C(C)(C)C)c3cc12	nt	31.6µM*	-1.2	nt	0.0%	nt
O=C(C[C@H]1C[C@H](C(=O)N2CCOCC2)[C@@]2(CCC3CCCC3)c3[nH]c4cc(-c5ccco5)ccc4c3CCN2C1=O)NCCN1CCOCC1	-0.3	3.4%	0.7	-8.2%	44.7µM*	-5.7
CCCCC1=CC2=CC(=O)C(C)(OC(=O)CC)C(=O)C2=CO1 (stereo not given)	11.8	0.6%	2.5	nt	35.5µM*	-15.6
O=C(c1ccc(F)cc1)N1CCCCC(Sc2nnnn2-c2ccccc2)C1=O (stereo not given)	-13.3	28.2µM*	0.5	-8.0%	-17.4%	-2.2
CC(=O)N1CC2(CCN(Cc3ccc(Cl)cc3)C2)Cc2ccccc21 (stereo not given)	nt	nt	nt	nt	39.8µM*	nt
N=C1/C(=C\c2coc3ccccc3c2=O)C(=O)N=C2SC=CN12	-6.5	2.9%	3.9	?	20µM*	-7.4
Oc1c(CN2CCCC(C(F)(F)F)C2)cc(Cl)c2ccccc12 (stereo not given)	0.9	-1.3%	29.5	?	15.8µM*	0.8
Cc1ccc(/C=N/NC(=O)C(c2ccccc2)c2ccccc2)s1	nt	nt	6.0	nt	-2.8%	nt
N#CCc1ccc(OCCCN2CCC(C(O)(c3ccccc3)c3ccccc3)CC2)cc1	nt	-2.3%	-1.5	nt	?	nt
CC(C)c1ccc(NC(=O)C2CCN(c3cc(C(F)(F)F)ncn3)CC2)cc1	nt	nt	nt	nt	16.5%	nt
O=C(Cn1nc(-c2ccc(F)cc2)ccc1=O)NC1CCCc2c1[nH]c1ccccc21 (stereo not given)	nt	nt	nt	nt	35.5µM*	nt
CSc1ccc(NC(=O)N2CCC(N(CCC(C)C)C3CCOCC3)CC2)cc1	nt	nt	nt	nt	48.7%	nt
N#Cc1nc(-c2ccccc2Cl)oc1N1CCN(C(=O)c2ccco2)CC1	8.6	3.1%	-4.7	3.1%	0.0%	16.3
CCOC(=O)Cc1c(C)c2c(C)nn(-c3ccccc3)c2oc1=O	1.2	35.5µM*	-3.7	5.6%	-22.4%	-0.9
COc1ccc(C2C(C#N)=C(N)OC3=C2C(=O)CC(C)(C)C3)c2ccccc12 (stereo not given)	nt	nt	54.5	nt	7.94µM*	nt
SMILES	KCNH2 3.1 block	ClpP mod	LDHA block	Chronic BCR inh	12-LOX inh	hERG WT inh
O=C(Nc1ccc(F)cc1F)Nc1csc2ccccc12	-6.2	11.2µM*	-9.4	?	0.0%	1.7
Cc1n[nH]c(=O)c2c(NC(=O)CSc3nnc(-c4ccncc4)n3C)oc(C)c12	15.9	31.6µM*	2.6	-7.3%	-16.4%	-9.7
C/C(=N\NC(=S)NCCc1ccccc1)c1cccc(Br)c1	-0.2	-1.6%	-2.7	?	44.7µM*	-8.7
COc1cc(Nc2nc(SCc3cccc(Cl)c3)nc3ccccc23)cc(OC)c1	nt	31.6µM*	2.1	26.4%	?	nt
O=C(COc1ccc(Cl)cc1)NC1=NN(c2ccccc2)C(=O)C1	-3.7	-4.7%	-2.6	13.1%	44.7µM*	3.4
CN(C)c1oc(-c2ccccc2Cl)nc1C#N	-17.6	14.1µM*	-0.6	?	-10.2%[57.4 µM]	-8.8
COc1cc(/C=N/NC(=O)c2[nH]nc3c2CCc2ccccc2-3)ccc1O	8.6	-5.2%	-1.1	20.6µM*	-8.4%	0.0
O=S(=O)(c1ccc2ncccc2c1)N1CCN(c2nc(-c3cccs3)nc3ccccc23)CC1	nt	31.6µM*	1.3	nt	nt	nt
O=C(Oc1c(CN2CCOCC2)cc(Cl)c2cccnc12)c1ccccc1	0.5	nt	-4.4	?	10.2%	0.4
Cc1cccc(Cc2c(C)nc3c(C(=O)NCc4ccco4)cnn3c2C)c1	2.2	31.6µM*	8.0	?	?	2.9
O=C(C1CCCN(Cc2ccccc2[N+](=O)[O-])C1)N1CCCC1 (stereo not given)	6.3	28.2µM*	-13.7	?	?	-4.7
Cc1sc(-n2c(C)cc(/C=N/O)c2C)c(C(=O)O)c1C	nt	nt	-24.2	nt	?	nt
NC(=O)c1ccccc1NS(=O)(=O)c1ccc2c(c1)OCCO2	-10.4	25.1µM*	0.0	?	-3.1%	-1.6
Cc1nn(-c2ccccn2)c2c1-c1nc(N3CCOCC3)ncc1CC2	-14.2	2.5%	-5.2	6.6%	-21.9%	-2.1
